Results reported in PubChem BioAssay (NCATS).
Records with an inconclusive call do not appear. Where a call stands in place of a potency, no number is given. Calls of active or inactive are those of the source. Unless noted, the call rests on the fitted dose curve; in most records, active means well fitted inhibition curve with a large enough effect; inconclusive means small, poorly fitted or top-dose-only effect; inactive means flat fitted curve, though single readings scatter.

What was measured:
[1] = biological target: DNA dC->dU-editing enzyme APOBEC-3G (Homo sapiens) (UniProt Q9HC16); assay: qHTS for inhibitors of Vif-A3G interactions: Validation (AID 588379)
Outline: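 HeLa cells stably expressing Vif and A3G-eYFP, 700 cells/well, incubated overnight at 37 deg C, then exposed to compound overnight at 37 deg C. Inhibition of Vif-mediated degradation read as increased yellow fluorescence (Ex 488/Em 500-530) by laser-scanning cytometry.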

[2] = biological target: Estrogen receptor (Homo sapiens) (UniProt P03372); assay: qHTS assay for small molecule agonists of estrogen receptor alpha signaling (AID 588514; calls by dose curve; further: nearly all actives have a fitted effect of over 70% in size; further: potency means the concentration at half of the fitted maximal effect)
Outline: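 ER-alpha-UAS-bla GripTite HEK293 cells, 5000/well in 2% charcoal/dextran-stripped FBS medium, treated with compound titrations 18 h at 37 C. CCF4 beta-lactamase read by fluorescence after 2 h RT; normalised to 20 nM 17-beta-estradiol (100%) and DMSO (0%), Hill fit for EC50 and efficacy.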

[3] = biological target: Glucocorticoid receptor (Homo sapiens) (UniProt P04150); assay: qHTS assay for small molecule antagonists of glucocorticoid receptor signaling (AID 588533; active means well fitted inhibition curve with a large enough effect in the signal ratio, with a control signal flat, not every such curve was filed as active; the % refers to the signal ratio;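 further: cells stimulated with 2 nM dexamethasone as agonist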; further: potency means the concentration at half of the fitted maximal effect)
Outline: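 Antagonist-mode qHTS: compound titrations added to GRE-bla HeLa cells, then dexamethasone 2 nM final; 18 h, 37 C. CCF4 FRET fluorescence normalized to dexamethasone and DMSO; IC50 from Hill fit.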

[4] = biological target: Glucocorticoid receptor (Homo sapiens) (UniProt P04150); assay: qHTS assay for small molecule agonists of glucocorticoid receptor signaling (AID 588532; active means well fitted curve in the direction sought with a large enough effect in the signal ratio, with a control signal flat; the % refers to the signal ratio); settings: HeLa MMTV-bla, beta-lactamase ratio, agonist, 18 h; stronger effect = higher value; percent of dexamethasone control, DMSO zero
Outline: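 Agonist-mode qHTS: GRE-driven beta-lactamase in HeLa cells exposed 18 h to titrated compounds (up to 92 uM), then CCF4 ratio read after 2 h at RT; Hill-fitted EC50, efficacy relative to 0.1 uM dexamethasone.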

[5] = qHTS assay for small molecule antagonists of peroxisome proliferator-activated receptor delta signaling (AID 588535; active means well fitted inhibition curve with a large enough effect in the signal ratio, with a control signal flat, not every such curve was filed as active; the % refers to the signal ratio;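 on max response: cells co-treated with a PPAR-delta agonist as stimulator during compound exposure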); settings: HEK293T PPARd-UAS-bla, beta-lactamase FRET ratio, 18 h; 460 nm channel
Outline: (§1)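 HEK293T PPAR-delta-UAS-bla cells, 4000/well, 2% charcoal/dextran FBS; 5 h 37 C; cpd titration; 18 h 37 C; CCF4 2 h RT; FI 460/530 nm; Hill fit → IC50, efficacy.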

[6] = biological target: Peroxisome proliferator-activated receptor delta (Homo sapiens) (UniProt Q03181); assay: as above
Outline: as §1

[7] = biological target: Androgen receptor (Homo sapiens) (UniProt P10275); assay: qHTS assay for small molecule agonists of androgen receptor signaling (AID 588515; active means well fitted curve in the direction sought with a large enough effect in the signal ratio, with a control signal flat; the % refers to the signal ratio); settings: AR-UAS-bla HEK293, beta-lactamase ratio, agonist 16 h; stronger effect = higher value
Outline: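 EC50 and efficacy came from Hill fits of titrations (up to 92 uM) normalized to 30 nM R1881 as 100% and DMSO as 0%. Compound exposure was 16 h at 37 C on AR-UAS-bla HEK293 cells, with a 405/460/530 nm CCF4 fluorescence read.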

[8] = biological target: Androgen receptor (Homo sapiens) (UniProt P10275); assay: qHTS assay for small molecule antagonists of androgen receptor signaling (AID 588516; active means well fitted curve in the direction sought with a large enough effect in the signal ratio, with a control signal flat, not every such curve was filed as active; the % refers to the signal ratio)
Outline: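 AR-UAS-bla-GripTite HEK 293 cells (2000/well, 5 h at 37 C) received compound titrations, then R1881 at 10 nM final; after 16 h at 37 C, CCF4 dye 2 h RT, beta-lactamase fluorescence read; IC50 from Hill fits.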

[9] = biological target: Bile acid receptor (Homo sapiens) (UniProt Q96RI1); assay: qHTS assay for small molecule antagonists of farnesoid X receptor signaling (AID 588526; calls by dose curve)
Outline: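 Beta-lactamase reporter antagonist mode: HEK293T FXR-UAS-bla cells, titrated compound, CDCA stimulation, 16 h 37 C, CCF4 dye 2 h RT. Data normalized to CDCA 50 uM and DMSO; Hill-fit IC50.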

[10] = biological target: Estrogen receptor (Homo sapiens) (UniProt P03372); assay: qHTS assay for small molecule antagonists of estrogen receptor alpha signaling (AID 588513; active means well fitted curve in the direction sought with a large enough effect in the signal ratio, with a control signal flat, not every such curve was filed as active; the % refers to the signal ratio)
Outline: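 ER-alpha-UAS-bla GripTite HEK 293 cells in medium with 2% charcoal/dextran-treated FBS were preincubated 4 h at 37 C, dosed with compound (1:2 titration), stimulated with 0.5nM 17-beta-estradiol for 18 h, then read by CCF4 beta-lactamase fluorescence.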

Chain of Glucocorticoid receptor (Homo sapiens) (P04150 whole entry, looked up): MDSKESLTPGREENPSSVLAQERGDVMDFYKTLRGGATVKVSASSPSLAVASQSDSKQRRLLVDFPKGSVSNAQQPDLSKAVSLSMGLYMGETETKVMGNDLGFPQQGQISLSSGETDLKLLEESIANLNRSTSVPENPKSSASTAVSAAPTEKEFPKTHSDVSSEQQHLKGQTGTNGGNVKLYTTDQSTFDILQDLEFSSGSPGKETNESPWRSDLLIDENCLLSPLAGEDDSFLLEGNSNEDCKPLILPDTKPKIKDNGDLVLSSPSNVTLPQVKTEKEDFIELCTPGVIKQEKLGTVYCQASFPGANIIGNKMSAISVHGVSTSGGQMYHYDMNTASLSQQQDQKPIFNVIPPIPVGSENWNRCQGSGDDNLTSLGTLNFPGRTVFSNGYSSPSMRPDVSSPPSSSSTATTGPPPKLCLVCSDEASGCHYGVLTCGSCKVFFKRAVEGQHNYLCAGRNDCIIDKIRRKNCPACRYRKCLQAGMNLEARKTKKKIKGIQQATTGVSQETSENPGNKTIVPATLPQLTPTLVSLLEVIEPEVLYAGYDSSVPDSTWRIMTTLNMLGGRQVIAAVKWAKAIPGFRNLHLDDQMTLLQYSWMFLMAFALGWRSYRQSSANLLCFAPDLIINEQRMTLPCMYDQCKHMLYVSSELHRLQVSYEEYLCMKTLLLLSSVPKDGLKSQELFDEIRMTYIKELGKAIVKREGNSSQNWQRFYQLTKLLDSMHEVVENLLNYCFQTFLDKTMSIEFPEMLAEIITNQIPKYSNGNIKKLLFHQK
Chain of Estrogen receptor (Homo sapiens) (P03372 whole entry, looked up): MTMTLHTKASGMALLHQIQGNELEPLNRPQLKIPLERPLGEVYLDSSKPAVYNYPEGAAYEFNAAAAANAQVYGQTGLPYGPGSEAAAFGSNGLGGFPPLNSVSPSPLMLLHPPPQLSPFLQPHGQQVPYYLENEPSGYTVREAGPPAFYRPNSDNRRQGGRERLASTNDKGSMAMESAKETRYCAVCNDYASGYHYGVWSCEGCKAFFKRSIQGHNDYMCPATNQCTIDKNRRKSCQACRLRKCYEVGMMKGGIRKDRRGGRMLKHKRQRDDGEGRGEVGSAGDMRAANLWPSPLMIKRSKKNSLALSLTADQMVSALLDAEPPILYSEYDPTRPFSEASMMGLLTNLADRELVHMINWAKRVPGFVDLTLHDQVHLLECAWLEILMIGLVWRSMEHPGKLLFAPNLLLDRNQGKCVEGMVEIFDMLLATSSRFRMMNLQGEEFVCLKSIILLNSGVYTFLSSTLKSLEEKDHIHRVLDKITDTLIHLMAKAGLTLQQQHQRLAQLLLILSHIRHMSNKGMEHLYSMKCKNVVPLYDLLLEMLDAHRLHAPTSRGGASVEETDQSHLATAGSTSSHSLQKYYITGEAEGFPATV
Chain of Bile acid receptor (Homo sapiens) (Q96RI1 whole entry, looked up): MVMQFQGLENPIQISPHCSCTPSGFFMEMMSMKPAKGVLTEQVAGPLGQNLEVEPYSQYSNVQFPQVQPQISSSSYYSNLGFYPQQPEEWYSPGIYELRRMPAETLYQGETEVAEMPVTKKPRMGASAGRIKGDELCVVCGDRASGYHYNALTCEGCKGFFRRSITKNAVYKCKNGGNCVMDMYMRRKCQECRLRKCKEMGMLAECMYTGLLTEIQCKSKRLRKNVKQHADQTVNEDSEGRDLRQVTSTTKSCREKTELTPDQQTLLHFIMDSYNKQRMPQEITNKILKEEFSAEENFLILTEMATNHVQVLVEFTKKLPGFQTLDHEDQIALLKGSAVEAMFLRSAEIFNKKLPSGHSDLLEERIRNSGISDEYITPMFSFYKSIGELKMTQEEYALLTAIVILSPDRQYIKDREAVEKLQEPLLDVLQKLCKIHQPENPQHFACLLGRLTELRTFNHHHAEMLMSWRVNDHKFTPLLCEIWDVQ
Chain of Androgen receptor (Homo sapiens) (P10275 whole entry, looked up): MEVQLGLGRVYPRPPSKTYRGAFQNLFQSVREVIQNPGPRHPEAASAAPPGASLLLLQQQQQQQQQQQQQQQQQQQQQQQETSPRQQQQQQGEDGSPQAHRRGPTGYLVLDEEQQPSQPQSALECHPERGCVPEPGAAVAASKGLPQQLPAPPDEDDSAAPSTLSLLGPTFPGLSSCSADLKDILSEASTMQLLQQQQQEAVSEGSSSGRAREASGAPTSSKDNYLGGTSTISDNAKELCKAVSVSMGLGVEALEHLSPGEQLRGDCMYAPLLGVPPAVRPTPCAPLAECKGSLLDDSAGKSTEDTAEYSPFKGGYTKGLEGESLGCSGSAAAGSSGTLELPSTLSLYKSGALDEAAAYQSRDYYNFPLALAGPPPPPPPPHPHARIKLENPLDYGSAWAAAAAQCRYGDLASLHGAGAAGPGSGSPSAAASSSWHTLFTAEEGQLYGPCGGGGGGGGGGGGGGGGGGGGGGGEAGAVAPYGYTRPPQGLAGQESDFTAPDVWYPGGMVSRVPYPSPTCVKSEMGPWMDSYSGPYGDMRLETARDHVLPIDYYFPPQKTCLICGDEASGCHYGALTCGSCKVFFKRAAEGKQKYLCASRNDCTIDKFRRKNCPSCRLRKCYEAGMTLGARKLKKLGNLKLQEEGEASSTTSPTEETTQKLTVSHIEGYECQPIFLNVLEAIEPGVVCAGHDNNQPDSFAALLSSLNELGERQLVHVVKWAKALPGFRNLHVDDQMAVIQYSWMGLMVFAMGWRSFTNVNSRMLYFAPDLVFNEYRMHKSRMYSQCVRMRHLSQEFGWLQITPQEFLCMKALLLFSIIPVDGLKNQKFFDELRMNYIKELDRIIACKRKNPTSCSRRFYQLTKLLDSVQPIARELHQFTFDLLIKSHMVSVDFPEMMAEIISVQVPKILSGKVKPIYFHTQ
Chain of DNA dC->dU-editing enzyme APOBEC-3G (Homo sapiens) (Q9HC16 whole entry, looked up): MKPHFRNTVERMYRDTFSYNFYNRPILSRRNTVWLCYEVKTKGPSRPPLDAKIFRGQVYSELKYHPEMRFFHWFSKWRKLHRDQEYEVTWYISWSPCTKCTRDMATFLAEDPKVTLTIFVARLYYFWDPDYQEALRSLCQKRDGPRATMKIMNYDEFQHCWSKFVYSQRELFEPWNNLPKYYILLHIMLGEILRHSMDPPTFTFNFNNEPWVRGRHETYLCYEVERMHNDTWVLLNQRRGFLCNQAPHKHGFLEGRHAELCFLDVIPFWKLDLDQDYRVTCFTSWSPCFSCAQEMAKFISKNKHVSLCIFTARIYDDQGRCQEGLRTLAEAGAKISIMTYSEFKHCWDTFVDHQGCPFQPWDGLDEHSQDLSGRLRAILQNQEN
Chain of Peroxisome proliferator-activated receptor delta (Homo sapiens) (Q03181 whole entry, looked up): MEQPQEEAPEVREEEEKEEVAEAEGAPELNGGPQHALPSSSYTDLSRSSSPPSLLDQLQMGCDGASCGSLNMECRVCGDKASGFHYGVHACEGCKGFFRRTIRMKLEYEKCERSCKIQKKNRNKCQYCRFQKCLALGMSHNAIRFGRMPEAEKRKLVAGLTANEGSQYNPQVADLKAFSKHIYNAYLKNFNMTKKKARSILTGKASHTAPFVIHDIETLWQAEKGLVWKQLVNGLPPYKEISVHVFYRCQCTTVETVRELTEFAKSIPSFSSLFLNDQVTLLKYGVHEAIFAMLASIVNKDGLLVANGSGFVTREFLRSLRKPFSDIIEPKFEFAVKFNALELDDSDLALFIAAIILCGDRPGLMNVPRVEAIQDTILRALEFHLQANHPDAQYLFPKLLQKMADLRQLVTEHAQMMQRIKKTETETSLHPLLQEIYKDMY

## CCCc1c(-c2ccc(O)cc2)nn(-c2ccc(O)cc2)c1-c1ccc(O)cc1
[1]
  Potency: inactive
[2]
  Potency: 0.0112 µM (active)
[3]
  Potency: 28.2 µM (active)

## CC(=O)N[C@@H](Cc1c[nH]c2ccccc12)C(=O)OCc1cc(C(F)(F)F)cc(C(F)(F)F)c1
[1]
  Potency: inactive

## O=C(OCCN1CCOCC1)C1(c2ccccc2)CCCCC1
[1]
  Potency: inactive

## CC1=C(/C=C/C(C)=C/C=C/C(C)=C\C(=O)O)C(C)(C)CCC1
[4]
  activation: -7.34% (inactive)
[5]
  max response: 61.4%
[6]
  outcome: inactive

## Cc1cccc(C(=O)NCN2CCN(c3ccccc3C#N)CC2)c1
[1]
  Potency: inactive

## CC1CCN(CC[C@H]2CCCN2S(=O)(=O)c2cccc(O)c2)CC1
[1]
  Potency: inactive

## COc1ccc(CCN(C)CCc2ccc(OC)c(OC)c2)cc1OC
[1]
  Potency: inactive

## CC[N+](CC)(CC)CC(=O)Nc1c(C)cccc1C
[1]
  Potency: inactive

## O=[N+]([O-])c1cccc2c(Br)[nH]nc12
[1]
  Potency: inactive

## CCCc1c(OCCCOc2ccc(OCC(=O)O)cc2)ccc(C(C)=O)c1O
[7]
  activation: -2.09% (inactive)
[8]
  outcome: inactive
[9]
  outcome: inactive
[4]
  activation: -12.7% (inactive)
[3]
  Potency: inactive

## CCCn1c(=O)c2[nH]c(C3CCCC3)nc2n(CCC)c1=O
[1]
  Potency: inactive

## COc1cc(CNC(=O)CCCCCCC(C)C)ccc1O
[1]
  Potency: inactive

## NCCNS(=O)(=O)c1cccc2c(Cl)cccc12
[1]
  Potency: inactive

## CCCCCCCCCCCCCCSCC(=O)O
[2]
  Potency: inactive
[7]
  activation: -2.58% (inactive)
[8]
  outcome: inactive
[3]
  Potency: inactive

## CC[C@@H]1Cc2cc(O)ccc2C2=C1c1ccc(O)cc1C[C@H]2CC
[7]
  activation: -13.9% (inactive)
[4]
  activation: -4.83% (inactive)

## NC(N)=NC(N)=Nc1cccc(Cl)c1
[1]
  Potency: inactive

## O=C(O)c1cccnc1C(=O)O
[1]
  Potency: inactive

## CC(=O)NNC(=O)N1Cc2ccccc2Oc2ccc(Cl)cc21
[1]
  Potency: inactive

## CC(C)NC[C@H](O)COc1ccc(CC(N)=O)cc1
[1]
  Potency: inactive

## c1ccc2nc(C3=NCCN3)ccc2c1
[1]
  Potency: inactive

## CC(=O)C(C)=O
[9]
  outcome: inactive
[4]
  activation: 6.3% (inactive)
[3]
  Potency: inactive
[5]
  max response: 5.57%
[6]
  outcome: inactive

## N=C(N)SCCc1cnc[nH]1
[1]
  Potency: inactive

## O=[N+]([O-])c1cccc2cn[nH]c12
[1]
  Potency: inactive

## NS(=O)(=O)c1cccc2c1c([N+](=O)[O-])cc1nc(O)c(O)nc12
[1]
  Potency: inactive

## O=C(O)C1=CCCNC1
[1]
  Potency: inactive

## C/C(=C\c1ccc(C(=O)O)cc1)c1ccc2c(c1)C(C)(C)CCC2(C)C
[1]
  Potency: inactive
[2]
  Potency: inactive
[9]
  outcome: inactive
[4]
  activation: -4.65% (inactive)

## N[C@H](C(=O)O)[C@H](O)C(=O)O
[1]
  Potency: inactive

## CN1CCN(c2nc3cc(C(F)(F)F)ccc3n3cccc23)CC1
[1]
  Potency: inactive

## COc1ccccc1N1CCN(CCCCN2C(=O)c3ccccc3C2=O)CC1
[1]
  Potency: inactive

## NC(=O)c1ccccc1
[10]
  outcome: inactive
[2]
  Potency: inactive
[7]
  activation: -3.5% (inactive)
[8]
  outcome: inactive
[9]
  outcome: inactive
[4]
  activation: -7.58% (inactive)
[3]
  Potency: inactive

## NCCS(=O)O
[1]
  Potency: inactive

## N#Cc1cc2nc(O)c(O)nc2cc1[N+](=O)[O-]
[1]
  Potency: inactive

## CCCn1c(=O)c(C)cn2nc(N)nc12
[1]
  Potency: inactive

## OC1(c2ccc(Cl)cc2)CCN(Cc2c[nH]c3ccccc23)CC1
[1]
  Potency: inactive

## Cc1nc(N=Nc2ccc(S(=O)(=O)O)cc2S(=O)(=O)O)c(COP(=O)(O)O)c(C=O)c1O
[1]
  Potency: inactive
